PI5P4K alpha inh – qHTS for Inhibitors of phosphatidylinositol 5-phosphate 4-kinase (PI5P4K); 1.2% of 330,000 active; max response, %; AID 652105, 2013; PI5P4Kalpha enzyme, ADP-Glo luminescence, 60 min; stronger effect = lower value; active = max response of -50% or lower; inconclusive = between -30% and -50%; inactive = -30% or higher; also: value at the top dose of about 77 µM
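qHTS, 1536-well: enzyme/substrate mix, compound by pin tool, 5 microM ATP final; RT 60 min; ADP-Glo reagents 1 (45 min) then 2 (30 min); luminescence.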
WRN helicase inh – qHTS for Inhibitors of WRN Helicase; Bifunctional 3'-5' exonuclease/ATP-dependent helicase WRN (Homo sapiens), Q14191; WRN helicase unwinding, fluorescent forked duplex, kinetic; Potency, µM (doses to about 114 µM), hits mostly inhibitors; 0.46% of 360,000 active; also: nearly all actives have a fitted effect of over 55% in size
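Fluorescence dequenching readout, ex 525 nm/em 598 nm, kinetic mode: forked duplex DNA (100 nM final) with adjacent fluorophore and quencher unwound by WRN (20 nM final) with 2 mM ATP. Compound preincubation 15 min, room temperature.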
Pol beta inh – qHTS Assay for Inhibitors of DNA Polymerase Beta | P06746 | Pol beta primer extension/strand displacement, fluorescence kinetic | Potency, µM (doses to about 114 µM), actives largely listed as inhibitors | 1.3% of 340,000 active
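Preincubation: enzyme (10 nM) with compound, 15 min, RT. Reaction: substrate added to 50 nM final. Reads: 0 and 10 min. Analysis: normalized, Hill fit.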
Pol eta inh – qHTS for Inhibitors of Polymerase Eta; DNA polymerase eta (Homo sapiens), Q9Y253; recombinant Pol eta, fluorescent DNA replication assay; Potency, µM (titrated, usually from 114 µM), most hits filed as inhibitors; 1.2% of 390,000 active
Target sequence (Q9Y253 whole entry, looked up): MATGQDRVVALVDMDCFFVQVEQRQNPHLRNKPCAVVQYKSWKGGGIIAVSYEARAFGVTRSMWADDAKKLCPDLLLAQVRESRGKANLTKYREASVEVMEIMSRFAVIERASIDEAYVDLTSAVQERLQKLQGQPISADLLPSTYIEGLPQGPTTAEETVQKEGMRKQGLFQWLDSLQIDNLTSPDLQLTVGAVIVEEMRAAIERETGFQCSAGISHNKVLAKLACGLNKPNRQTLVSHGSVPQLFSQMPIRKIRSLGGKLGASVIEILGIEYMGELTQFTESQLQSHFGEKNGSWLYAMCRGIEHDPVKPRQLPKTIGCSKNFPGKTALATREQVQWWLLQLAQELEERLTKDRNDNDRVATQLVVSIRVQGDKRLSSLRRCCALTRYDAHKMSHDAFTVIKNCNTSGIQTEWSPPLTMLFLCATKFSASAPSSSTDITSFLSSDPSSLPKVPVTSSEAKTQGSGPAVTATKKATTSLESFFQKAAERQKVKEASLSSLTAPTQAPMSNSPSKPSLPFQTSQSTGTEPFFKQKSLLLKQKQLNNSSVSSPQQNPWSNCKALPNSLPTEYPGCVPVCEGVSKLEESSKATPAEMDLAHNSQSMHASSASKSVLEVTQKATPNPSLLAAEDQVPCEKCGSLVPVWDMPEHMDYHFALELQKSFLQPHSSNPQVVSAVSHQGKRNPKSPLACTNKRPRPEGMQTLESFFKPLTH
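Pol eta (10 nM) was preincubated with compounds for 15 min at room temperature, after which fluorescent replication substrate (50 nM final) was added to start the reaction. Fluorescence was read kinetically at 0 and 10 min.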
POLK inh – qHTS for Inhibitors of Polymerase Kappa | DNA polymerase kappa (Homo sapiens), Q9UBT6 | purified Pol kappa, fluorescent DNA synthesis assay, 10 min | Potency, µM (top dose mostly 107 µM), actives largely listed as inhibitors | 0.53% of 400,000 active | AID 588579, 2011
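First, compounds were pin-transferred onto 10 nM Pol kappa. After 15 min at room temperature, substrate was added to 50 nM final. Fluorescence was then measured kinetically at 0 and 10 min.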
POLI inh – qHTS for Inhibitors of Polymerase Iota | AID 588590, 2011 | Pol iota fluorescent replication assay, 10 min | 1% of 390,000 active | DNA polymerase iota (Homo sapiens), Q9UNA4 | Potency, µM (series often up to 115 µM), most hits filed as inhibitors
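Pol iota at 10 nM preincubated 15 min with compounds at room temperature; reaction started with fluorescent substrate, 50 nM final. Fluorescence read kinetically at 0 and 10 min; buffer-only wells as negative control.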
Large screens that a line does not name were inactive; ! = not active in a repeat. In the library only some 2.8% were active in any assay of this set; here they are far more common. Unless noted, calls follow the shape of the dose curve; as a rule, active = well fitted curve in the direction sought with a large enough effect; inconclusive = small, poorly fitted or top-dose-only effect, or another doubt; inactive = no such curve, though single readings can be large; an effect the other way counts as inactive or inconclusive.

O=C(O)c1ccc(N=c2oc3cc(O)ccc3cc2C(=O)NCc2ccccc2)cc1	PI5P4K alpha inh -78.2, Pol beta inh inconclusive, Pol eta inh inconclusive
CCn1c(CSc2ncn[nH]2)nc2cc(C(=O)O)ccc21	none
COc1cccc(NC(=O)Cn2nnc(C(=O)NCc3ccc4c(c3)OCO4)c2N)c1	POLI inh 50µM
Oc1cccc(C=Nc2cccc3ccccc23)c1O	PI5P4K alpha inh -90.3, Pol beta inh 8.91µM, POLK inh 35.5µM, POLI inh 11.2µM
Cc1cc2[nH]c(=O)c(=O)[nH]c2cc1S(=O)(=O)N1CCN(c2cccc(C(F)(F)F)c2)CC1	Pol beta inh inconclusive, POLI inh inconclusive
Cc1cc(OCc2cc(C(=O)N3CCCCCC3)no2)cc(C)c1Cl	none
Fc1ccc(N2CCN(c3ncnc4c3nc3n4CCCC3)CC2)cc1	none (no result: PI5P4K alpha inh, WRN helicase inh)
COc1ccc(CCN2CC(C(=O)NCCc3ccc(C)cc3)CC2=O)cc1OC (stereo unspecified)	Pol beta inh inconclusive, Pol eta inh inconclusive, POLK inh inconclusive, POLI inh 79µM
Cc1ccc(N/C(C(Cl)=C(Cl)Cl)=C(/Cl)[N+](=O)[O-])c(C)c1	POLI inh 15.8µM
NC(=O)c1cc2ccc(O)cc2oc1=Nc1ccccc1	PI5P4K alpha inh -72.2
C=CC1=C(C)C2=NC1=CC1=NC(=CC3=NC(=CC4=NC(=C2)C(C)=C4CCC(=O)O)C(CCC(=O)O)=C3C)C(C=C)=C1C.[Zn]	POLK inh 3.5µM (no result: PI5P4K alpha inh, WRN helicase inh, Pol beta inh, Pol eta inh, POLI inh)
O=C(O)Cn1c(CCS(=O)(=O)c2ccc(Br)cc2)nc2ccccc21	WRN helicase inh inconclusive, Pol beta inh 14µM, Pol eta inh 20µM
O=C(OCc1ccccc1)c1cccnc1	none (no result: PI5P4K alpha inh, WRN helicase inh, Pol beta inh, Pol eta inh, POLI inh)
O=C(Nc1n[nH]c(=S)s1)c1ccc2ccccc2c1	PI5P4K alpha inh -55.2
Cc1cc(C(Br)(Br)Br)nc2ccccc12	POLI inh inconclusive (no result: PI5P4K alpha inh, WRN helicase inh, Pol beta inh, Pol eta inh)
NC(=O)SCC(=O)Nc1ccc(Cl)c(Cl)c1	WRN helicase inh inconclusive, POLI inh inconclusive
Cc1oc2cc3oc(=O)c(CC(=O)N[C@H](C(=O)N[C@@H](C(=O)O)c4ccccc4)C(C)C)c(C)c3cc2c1C	POLK inh inconclusive, POLI inh 79µM
CCCSc1nnc(NC(=O)CSc2nc3[nH]c(=O)cc(O)c3s2)s1	PI5P4K alpha inh -72, Pol eta inh 56µM, POLI inh 35µM (no result: Pol beta inh)
O=C(COC(=O)c1ccc([N+](=O)[O-])o1)NCc1ccc2c(c1)OCO2	Pol eta inh 79µM, POLI inh inconclusive (no result: Pol beta inh)
COc1cc(/C=C(\C#N)c2nc3ccc(C)cc3[nH]2)c([N+](=O)[O-])cc1OC	Pol beta inh inconclusive, Pol eta inh inconclusive
CCOc1ccc(NC(=O)CN2C(=O)c3ccccc3Sc3ccc(C(=O)OC)cc32)cc1	Pol beta inh 79.4µM, Pol eta inh inconclusive (no result: PI5P4K alpha inh, WRN helicase inh)
CCS(=O)(=O)N1Cc2ccccc2CC1C(=O)Nc1cc(S(C)(=O)=O)ccc1Cl (stereo unspecified)	PI5P4K alpha inh inconclusive, Pol eta inh inconclusive, POLK inh inconclusive, POLI inh 35.5µM
COc1ccc(CCNC(=O)c2nnn(CC(=O)Nc3ccccc3C)c2N)cc1OC	Pol beta inh 20µM, Pol eta inh inconclusive, POLI inh inconclusive
O=C(NCC(=O)N1CCN(S(=O)(=O)c2ccccc2F)CC1)c1ccc2c(c1)OCO2	none (no result: Pol beta inh)
COc1ccc(NC(=O)CS(=O)CC(=O)Nc2ccc(NC(C)=O)cc2)cc1 (stereo unspecified)	WRN helicase inh inconclusive
CC(/C=C/c1ccccc1F)=N\NC(=O)c1ccc(Cl)cc1	PI5P4K alpha inh -68.2
Cc1cc(C)cc(NC(=O)C2CCN(S(=O)(=O)c3ccc4c(c3)NC(=O)C(C)S4)CC2)c1 (stereo unspecified)	none
CCOc1ccc(NC(=S)NNC(=S)Nc2cccc(C(F)(F)F)c2)cc1	POLI inh inconclusive
Clc1cc(Cl)cc(CN2CCSCC2)c1	none
CCn1c(=O)c2cc(C(=O)N(CCCOC(C)C)Cc3ccco3)sc2c2ccccc21	none (no result: PI5P4K alpha inh, WRN helicase inh)
COc1cccc(N2[C@@H](CC(C)=O)c3ccc(/C=C/C(C)=O)cc3S2(=O)=O)c1	Pol eta inh inconclusive, POLI inh 20µM (no result: Pol beta inh)
CCC1Sc2ccc(S(=O)(=O)Nc3cc(OC)cc(OC)c3)cc2NC1=O (stereo unspecified)	none
CC1=C([N+](=O)[O-])C(c2ccc(O)c(O)c2)NC(=O)N1 (stereo unspecified)	POLI inh 79µM
COc1ccc(Oc2ncc3nc(CCc4ccccc4)c(=O)n(CCC#N)c3n2)cc1	none (no result: PI5P4K alpha inh, WRN helicase inh, Pol beta inh, Pol eta inh, POLI inh)
CN(C)c1ccc(C=Nc2ccccc2C(N)=O)cc1	POLI inh 89.1µM
CCOC(=O)[C@H]1[C@H]2COc3ccccc3[C@@H]2N2C(=O)c3c(C)cc(C)cc3NC(=O)[C@@]12C	none (no result: Pol beta inh)
CCOc1cc(/C=C2\SC(=S)N(NS(=O)(=O)c3ccccc3)C2=O)ccc1O	PI5P4K alpha inh -66.9, WRN helicase inh 56.2µM, POLI inh inconclusive
O=C(CSCc1c(Cl)cccc1Cl)Nc1ccc2c(c1)OCCO2	none
CCOC(=O)C1=C[C@@H](c2ccccc2)N(S(=O)(=O)c2ccc(C)cc2)[C@H]1c1ccccc1Cl	none (no result: Pol beta inh, Pol eta inh, POLK inh, POLI inh)
CC(/C=C/c1ccccc1F)=N\NC(=O)c1ccccc1	none
N#CC1=C(N)SC(N)=C(C#N)C1c1ccc(C(F)(F)F)cc1	none (no result: PI5P4K alpha inh, WRN helicase inh, Pol eta inh, POLK inh, POLI inh)
COc1ccc(OC)c(NC(=O)CSC2=C(C#N)C(c3ccco3)C3=C(CCCC3=O)N2)c1 (stereo unspecified)	none
Cc1ccc(/C=N/Nc2ccnc3cc(Cl)ccc23)c(C)c1	PI5P4K alpha inh -82
Oc1cccc(C=NCc2ccccc2)c1O	PI5P4K alpha inh -58.4, WRN helicase inh 39.8µM, Pol beta inh 3.55µM, Pol eta inh inconclusive, POLK inh 14.1µM, POLI inh 7.94µM
NC(=O)c1nsc(C(=O)N(Cc2cccnc2)C(C(=O)NCc2ccc(F)cc2)c2ccc(F)cc2)c1N (stereo unspecified)	none
COc1ccc2sc(N(Cc3cccnc3)C(=O)C3CCCCC3)nc2c1	none (no result: PI5P4K alpha inh, WRN helicase inh)
CC1S/C(=C(\C#N)C(=O)NCc2ccco2)N(Cc2ccco2)C1=O (stereo unspecified)	PI5P4K alpha inh inconclusive, WRN helicase inh inconclusive, Pol eta inh inconclusive, POLK inh 89µM, POLI inh 22µM
CC(C)N(C)c1ncnc2c1ncn2[C@H]1CN(CCN2CCOCC2)C[C@@H](CO)O1	none (no result: Pol beta inh, Pol eta inh, POLK inh, POLI inh)
CCN1CCN(CCOCCOc2ccccc2-c2ccccc2)CC1	none (no result: PI5P4K alpha inh, WRN helicase inh, Pol eta inh, POLK inh, POLI inh)
CCc1ccc(NC(=O)C2CCN(S(=O)(=O)c3ccc4c(c3)NC(=O)C(C)S4)CC2)cc1 (stereo unspecified)	Pol beta inh inconclusive, POLI inh 79µM
O=C(NCCSCc1ccco1)c1ccc(=O)[nH]c1	POLI inh 50.1µM
O=C1NC(=O)/C(=C\c2ccc(Sc3ccc(Cl)cc3)o2)N1	PI5P4K alpha inh inconclusive, Pol beta inh 35.5µM, Pol eta inh inconclusive, POLI inh inconclusive
O=C(NNC(=O)c1ccccc1-c1ccccc1C(=O)O)c1ccccc1	none
